# An excerpt weighted towards active compounds, which were near 11% of everything screened.
# IMPase Li inh – qHTS Assay for Identifying the Cell-Membrane Permeable IMPase Inhibitors: Potentiation with Lithium; CHO-M1 cells, IP1 TR-FRET (IP-One), carbachol + lithium; Potency, µM (series often up to 59.4 µM), most hits filed as inhibitors; 210,000 compounds, 0.35% hits;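 further: IP1 builds up when IMPase is blocked and the TR-FRET signal falls; nearly all actives have a fitted effect of over 50% in size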
#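 Readout is a homogeneous TR-FRET IP1 immunoassay (Ex 320, Em 665 and 620), where raised cytosolic IP1 lowers signal. Cells were CHO-M1 treated 30 min at 37C with test compounds plus a little lithium; AC50 values came from Hill-equation fitting.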
# IMPase inh – qHTS Assay for Identifying the Cell-Membrane Permeable IMPase Inhibitors; CHO-M1 cells, IP1 accumulation, HTRF TR-FRET ratio; inhibition (IP1 accumulation), % at 46.1 µM; Inositol monophosphatase 1 (Rattus norvegicus), P97697; 120,000 tested, under 10 active; active means well fitted curve in the direction sought with a large enough effect in the signal ratio, not every such curve was filed as active; inconclusive means small, poorly fitted or top-dose-only effect, or a change in a side signal; inactive means no such curve, though single readings can be large or run the other way; the % refers to the signal ratio;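 further: cells stimulated with carbachol in lithium chloride buffer; higher means more IMPase inhibition seen as more IP1 and lower FRET ratio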
#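 CHO-M1, 2000 cells/well, cultured 16–30 h; cpd up to 46 uM; carbachol (50 uM solution, stimulation buffer w/ 50 mM LiCl, pH 7.4), 30 min 37C; IP-One TR-FRET, 10 min RT; Ex 320/Em 665, 620; Hill-fit AC50.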
# 12-hLO inh – qHTS Assay for Inhibitors of 12-hLO (12-human lipoxygenase) | Polyunsaturated fatty acid lipoxygenase ALOX12 (Homo sapiens), P18054 | Potency, µM (titrated, usually from 57.1 µM), usual class: inhibitors | purified 12-hLO, xylenol orange hydroperoxide absorbance | 150,000 compounds, 0.12% hits; further: nearly all actives have a fitted effect of over 55% in size
#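 Hydroperoxide output read as Fe(III)-xylenol orange absorbance, 573-to-405 nm ratio, after 30 min reaction with 40 uM arachidonic acid. Enzyme: 150 nM purified human 12hLO, 15 min compound preincubation; 25 mM Hepes pH 7.0, room temperature.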
# ALDH1A1 block – qHTS Assay for Inhibitors of Aldehyde Dehydrogenase 1 (ALDH1A1); AID 1030, 2008; Aldehyde dehydrogenase 1A1 (Homo sapiens), P00352; Purified ALDH1A1, NADH fluorescence, propionaldehyde substrate; Potency, µM (series often up to 75.3 µM), usual class: inhibitors; 220,000 compounds, 7.3% hits; active means well fitted inhibition curve with a large enough effect, not every such curve was filed as active; inconclusive means small, poorly fitted or top-dose-only effect, or another doubt; inactive means no such curve, though single readings can be large or run the other way
# Target sequence (P00352 whole entry, looked up): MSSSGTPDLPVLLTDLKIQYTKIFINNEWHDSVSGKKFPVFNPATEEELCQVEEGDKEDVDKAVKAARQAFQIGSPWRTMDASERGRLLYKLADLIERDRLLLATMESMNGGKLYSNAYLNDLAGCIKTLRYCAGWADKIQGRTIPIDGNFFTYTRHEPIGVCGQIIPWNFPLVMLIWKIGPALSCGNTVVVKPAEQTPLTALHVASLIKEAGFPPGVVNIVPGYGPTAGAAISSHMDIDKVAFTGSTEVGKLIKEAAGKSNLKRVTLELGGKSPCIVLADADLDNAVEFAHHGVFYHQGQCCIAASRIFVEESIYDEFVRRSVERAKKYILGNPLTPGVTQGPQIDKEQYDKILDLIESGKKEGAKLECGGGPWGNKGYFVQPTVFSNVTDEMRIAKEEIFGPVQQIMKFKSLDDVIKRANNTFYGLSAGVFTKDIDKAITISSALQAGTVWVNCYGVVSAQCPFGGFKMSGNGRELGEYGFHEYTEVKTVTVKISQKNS
# HPGD block – qHTS Assay for Inhibitors of HPGD (15-Hydroxyprostaglandin Dehydrogenase); Potency, µM, usual class: inhibitors; 150,000 compounds, 4.3% hits; 15-hydroxyprostaglandin dehydrogenase [NAD(+)] (Homo sapiens), P15428; purified HPGD, NADH fluorescence kinetic, PGE2 substrate; active means well fitted inhibition curve with a large enough effect, not every such curve was filed as active; inconclusive means small, poorly fitted or top-dose-only effect, or another doubt; inactive means no such curve, though single readings can be large or run the other way
#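 NADH formation kinetics: reaction with 30 uM PGE2 and 1 mM NAD+ (final), 20 nM enzyme, Tris-HCl pH 8 with Tween 20, after 15 min compound preincubation at room temperature. Fluorescence change, last versus first of five reads.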
# PNC assembly inh – High Content Assay for Compounds that inhibit the Assembly of the Perinucleolar Compartment; 140,000 compounds, 3.1% hits; PC3M PTB-GFP, PNC prevalence imaging, 16 h; stronger effect = lower value; activity change (PNC), negative = inhibition, % at 10 µM;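 active means readout at or below -70, meaning at least 70% loss of cells showing the perinucleolar compartment, a nuclear body marking cancer cells; inconclusive means readout between -30 and a set limit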
#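 PC3M cells stably expressing PTB-GFP, 750–1000 cells/well, treated 16 h at 37 °C with compound (23 nl of library stock), in duplicate. After paraformaldehyde fixation and Hoechst stain, imaged at 20x; PNC prevalence scored by image analysis.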
# Numbers stand for hits; . = inactive; ? = inconclusive; / = not tested or not shown; [ ] = remark or other dose. Unless noted, the call rests on the fitted dose curve; in most records, active means well fitted curve in the direction sought with a large enough effect; inconclusive means small, poorly fitted or top-dose-only effect, or another doubt; inactive means no such curve, though single readings can be large; an effect the other way counts as inactive or inconclusive.
SMILES,IMPase Li inh,IMPase inh,12-hLO inh,ALDH1A1 block,HPGD block,PNC assembly inh
CCOc1ccc(/C(O)=C2/C(=O)C(=O)N(CCOCCO)C2c2cccnc2)cc1 (stereo not given),11.2µM,?,.,.,.,.
Cc1onc(-c2ccccc2)c1C(=O)Nc1sc2c(c1C#N)CCC(C)C2 (stereo not given),.,.,.,?,.,.
Cc1cc2ccccc2n1CCNC(=O)c1cc(C(F)(F)F)cc(C(F)(F)F)c1,/,.,/,/,/,/
COc1ccc(N2CCN(C(=O)c3ccc(Br)cc3)CC2)c([N+](=O)[O-])c1,.,/,/,13µM,/,/
COc1ccc(NC(=O)c2c(NC(=O)COc3ccccc3)sc3c2CCCCC3)cc1,/,.,/,/,/,/
CC1=CC(=O)NS(=O)(=O)O1,.,/,.,.,.,/
COC(=O)[C@@]1(Cc2ccc(F)cc2)[C@H]2c3cc(C(=O)N4CCCC4)n(CCN4CNCC4=O)c3C[C@H]2CN1C(=O)c1ccccc1,.,/,.,.,.,/
CCCNC(=O)OC[C@@H]1O[C@H](CCO/N=C(\C)CCN2CCc3nc(-c4ccccc4)c(-c4ccccc4)cc3C2)C=C[C@@H]1Oc1ccc(OC)cc1,/,/,/,.[13.5 µM],/,/
CCC(C)(C(=O)NC1CCCCC1)N(C)C(=O)c1ccccn1 (stereo not given),.,.,.,.,.,-105.8
COc1ccc(OCC(=O)Nc2cc(-c3nn(C)c(=O)c4ccccc34)ccc2OC)cc1,7.9µM,.,.,?,?,.
CCCCC/C=C\C\C=C/C=C/C=C/[C@@H](SC[C@H](N)C(=O)NCC(=O)O)[C@@H](O)CCCC(=O)O,.,/,/,.,/,/
c1ccc(C(c2nnnn2C2CCCC2)N2CCN(c3nc4ccccc4s3)CC2)cc1 (stereo not given),.,.,.,14µM,.,.
O=C(NNC(=O)c1cccc(Br)c1)Nc1ccc(Cl)cc1,.,/,/,.,/,/
N[C@@H](Cc1ccccc1)c1nnc(SCc2ccccc2Cl)o1,.,.,.,?,28.2µM,.
Cc1onc(-c2c(F)cccc2Cl)c1C(=O)N1CCN(c2ncccn2)CC1,.,/,/,.,/,/
CC(=O)c1ccc(OCC(O)CN(C)Cc2cccs2)cc1 (stereo not given),.,.,.,?,.,.
CC(C)=O,.,/,.,.,.,/
O=C(c1ccco1)N1CCCN(C(=O)c2ccco2)CC1,.,.,.,.,.,.
COc1ccc(NC(=O)CNS(=O)(=O)c2cccc3nonc23)c(OC)c1,.,.,.,13µM,?,?
CCOc1ccc(C(C)=O)cc1CSc1nnc(-c2ccoc2C)n1N,.,.,.,22.4µM,14.1µM,?
COc1cc(OC)c(Nc2nc3ccccc3c3nncn23)cc1Cl,/,.,/,/,/,/
CC(C)(C)C(=O)Oc1cc(N)n(S(=O)(=O)c2ccc(F)cc2)n1,.,.,.,.,.,.
C=CCC1C=CC(OC(=O)OCC)C(COC(=O)OCC)O1 (stereo not given),/,/,/,.[13.5 µM],/,/
COC(=O)CC1=C(C(=O)OC)C(c2cccs2)C(C#N)=C(N)O1 (stereo not given),.,.,.,?,.,-119
CCOC(=O)C1(CCCc2ccccc2)CCN(C(=O)C2=C(C)OCCO2)CC1,.,/,/,3.16µM,/,/
SMILES,IMPase Li inh,IMPase inh,12-hLO inh,ALDH1A1 block,HPGD block,PNC assembly inh
CCn1c(SCC(=O)Nc2ccc(C(C)=O)cc2)nc2nc3c(cc2c1=O)CCCC3,.,.,.,0.89µM,.,.
Cc1ccccc1Cn1nc(C)c(NC(=O)/C=C/c2cnn(C)c2)c1C,.,/,.,.,.,-114
C=CCNC(=O)c1cc2cccc(OC)c2oc1=O,.,/,/,.,/,/
O=c1cc(-c2ccco2)nc(-c2cccs2)o1,.,.,.,14.1µM,.,.
c1ccc(Cc2nn3c(COc4ccccc4)nnc3s2)cc1,.,.,.,5µM,10µM,?
COc1ccc(/C=C2/C(=O)ON=C2c2ccccc2)cc1OC,.,.,.,22µM,10µM,.
Cc1nc(N2CCN(C(=O)CCC(=O)O)CC2)c2c(C)c(C)sc2n1,.,.,.,.,35µM,.
Cn1cc(Cl)c(C(=O)NC2CCCCCC2)n1,.,.,.,.,.,.
O=C(NCc1cccs1)C1CCCN(c2ncccn2)C1 (stereo not given),.,.,.,.,.,-86
O=C(NC(=S)Nc1ccc(N2CCOCC2)cc1)c1cccc([N+](=O)[O-])c1,.,/,.,.,.,.
CCOC(=O)c1nnn(-c2nonc2N)c1-c1ccccc1,.,.,.,.,.,.
CCOc1ccc(NC(=O)CC2Nc3cccc4cccc(c34)NC2=O)cc1 (stereo not given),/,.,/,/,/,/
CN1CCN(C(=S)Nc2cc([N+](=O)[O-])ccc2Cl)CC1,.,/,.,20µM,.,.
O=C(/C=C/c1ccccc1Cl)NC(=S)Nc1ccccc1C(=O)NC1CCCCC1,.,.,.,22.4µM,28.2µM,.
COc1ccc(/C=N/NC(=O)c2cccc([N+](=O)[O-])c2)cc1OS(=O)(=O)c1ccccc1,.,.,.,?,.,.
O=C(C[C@@H]1C=Cc2ccccc2N1C(=O)c1ccccc1)c1ccccc1,.,/,.[11.4 µM],?,.,/
N#CCCn1c(=O)c(-c2ccc(F)cc2)nc2cnc(OCc3ccccc3)nc21,.,/,/,?,/,/
c1ccc(CNc2oc(-c3ccccc3)nc2-c2ccccc2)cc1,.,/,.,.,.,/
NC(=O)c1cc(C(=O)c2ccccc2Cl)c[nH]1,.,/,/,8.91µM,/,/
CC1CCCC(NC(=O)COC(=O)CCC2CCCC2)C1C (stereo not given),.,.,.,11µM,?,?
CCCCN(C)C(=O)c1nc2ccccn2c1CN1CCN(c2ccccn2)CC1,.,/,/,.,/,/
CCOC(=O)C1(CC2CCCCO2)CCN(S(=O)(=O)c2ccc(C)s2)CC1 (stereo not given),.,/,/,20µM,/,/
CN(C)NC(=S)Nc1ccc2nc(-c3ccccn3)c(-c3ccccn3)nc2c1,.,.,.,?,.,.
NCCCCCc1cnc[nH]1,.,/,.[0.00818 µM],.,.,/
